{
  "source": "PubChem BioAssay AID435019",
  "about": "(Southern Research Specialized Biocontainment Screening …, 2010)",
  "note": "Out of some 2,300 compounds screened, about 1,200 (52%) were called active. So high a share suggests a set chosen from earlier hits. This is one part of the list. Results with a measured potency or affinity are listed apart. Unmarked numbers belong to inactive results. How the calls were made is not given here.",
  "data": [
    {"test": "mammalian cell cytotoxicity, dose response, cytotoxicity control for M. tuberculosis inhibitor project (AID 435019);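 further: 0% = background wells and 100% = vehicle-treated cells; lower values mean fewer viable cells so more cytotoxicity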", "details": "cytotoxicity counter-screen; series mostly up to 40 µM; viability: at the top concentration", "units": {"viability": "%"}, "values": [
      {"smiles": "CS(=O)(=O)c1ncc(Cl)c(C(=O)Nc2ccc(OC(F)F)cc2)n1", "viability": 87.7},
      {"smiles": "COCCOC(=O)c1ccc(NC(=O)COc2ccc([N+](=O)[O-])cc2)cc1", "viability": 101},
      {"smiles": "CC1CCN(C(=O)C2CCN(c3nnc(-n4cccc4)s3)CC2)CC1", "viability": 86.7},
      {"smiles": "COCc1nnc(NC(=O)C2CC(=O)N(c3ccc(C)c(Cl)c3)C2)s1", "note": "(stereo not given)", "viability": 87.4},
      {"smiles": "COc1ccc2c(c1)[C@@H]1[C@H](CO2)[C@H](c2ccccc2)[C@]2(C)C(=O)Nc3ccc(C)cc3C(=O)N12", "viability": 84.9},
      {"smiles": "CCC(=O)c1coc2ccc(O)cc12", "viability": 102},
      {"smiles": "CCCCc1ccc(NC=C2C(=O)OC3(CCCCC3)OC2=O)cc1", "viability": 97.2},
      {"smiles": "C#CCOC(=O)/C(=C/C=C/c1ccccc1)NC(=O)c1ccccc1", "viability": 92.6},
      {"smiles": "Cc1ccc(C(=O)N/C(=C/c2ccco2)C(=O)OCN2C(=O)c3ccccc3C2=O)cc1", "viability": 96.3},
      {"smiles": "O=C(OCn1nnc2ccccc2c1=O)C1CCCCC1", "viability": 93.7},
      {"smiles": "CN1[C@@H]2CC[C@H]1CC(OC(=O)[C@H](CO)c1ccccc1)C2", "note": "(stereo not given in full)", "viability": 96.7},
      {"smiles": "CC(=O)c1cccc(NC(=S)NC2CCCCCCC2)c1", "viability": 95.3},
      {"smiles": "Cc1[nH]nc2nc3c(c(OC(=O)c4ccccc4)c12)c(=O)n(C)c(=O)n3C", "viability": 98.9},
      {"smiles": "Cc1cc(/C=C(/C#N)c2cccc(F)c2)c(C)n1-c1cccnc1", "viability": 82.3},
      {"smiles": "N#Cc1cccc(NC(=O)N2CCC(c3nc4c(nnn4Cc4cccc(Cl)c4)c(=O)[nH]3)CC2)c1", "viability": 92.3},
      {"smiles": "CCOC(=O)c1ccc(Oc2nc(NC(C)(C)C)nc(N(C)C)n2)cc1", "viability": 80.1},
      {"smiles": "CN(C)S(=O)(=O)c1cccc(NC(=O)CCc2nc3sc4c(c3c(=O)[nH]2)CCCC4)c1", "viability": 82.9},
      {"smiles": "Cc1cc(OCc2nc3ccccc3s2)ccc1N", "viability": 85.9},
      {"smiles": "CCCC(=O)OCCNc1cc(SCCC(=O)OC)c2nonc2c1[N+](=O)[O-]", "viability": 88.2},
      {"smiles": "CCOC(=O)c1nn(-c2ccc(C)c(C)c2)cc1O", "viability": 83.7},
      {"smiles": "CCn1cc(Br)c(C(=O)Nc2ccc(C(=O)OC(C)C)cc2)n1", "viability": 86.2},
      {"smiles": "C=CC[N@@+]12CC[C@]34c5ccccc5N5/C=C6\\C7N(/C=C(\\C53)[C@@H](C[C@@H]41)/C(=C/CO)C2)c1ccccc1[C@@]71CC[N@@+]2(CC=C)C/C(=C\\CO)[C@@H]6C[C@@H]12", "note": "(stereo not given in full)", "viability": 98.7},
      {"smiles": "Cc1cccc(C(=O)OCC(=O)N2CCc3ccccc3C2)c1O", "viability": 102},
      {"smiles": "CC(C)c1ccc2[nH]c(O)c(N=NC(=O)c3ccc(CSc4nncn4C)cc3)c2c1", "viability": 94.1},
      {"smiles": "COC(=O)N/N=C/c1c[n+]([O-])c2ccccc2[n+]1[O-]", "viability": 98.9},
      {"smiles": "N[C@@H](CCl)C(=O)O", "viability": 107},
      {"smiles": "Cc1ccc(NC(=O)C2=C(O)CCn3c2nc2ccccc23)cc1", "viability": 87.9},
      {"smiles": "O=C(CSc1nc2ccccc2c(=O)[nH]1)NCc1ccc(Cl)cc1", "viability": 93},
      {"smiles": "CC(C)NC(=O)c1onc(CSc2ccc(F)c(F)c2)c1C(=O)O", "viability": 95},
      {"smiles": "Cc1ccc(-c2noc(-c3cc4ccccc4oc3=O)n2)cc1", "viability": 99.3},
      {"smiles": "CCN(Cc1ccncc1)Cc1nc(-c2ccc(C(=O)OC)cc2)no1", "viability": 91},
      {"smiles": "COc1ccc(-c2oc3cccnc3c2/C=C/c2ccc(OC)c(OC)c2)cc1", "viability": 82.9},
      {"smiles": "O=C(NCC1CC1)c1cc([N+](=O)[O-])cc([N+](=O)[O-])c1", "viability": 99.8},
      {"smiles": "CCOc1cc(C=O)cc(N=Nc2cccc([N+](=O)[O-])c2)c1O", "viability": 90.6},
      {"smiles": "CCOC(=O)c1ccc(N=Cc2c(O)c3ccccc3oc2=O)cc1", "viability": 80.2},
      {"smiles": "N/C(=N\\OC(=O)CCC1CCCC1)c1cccc([N+](=O)[O-])c1", "viability": 98.7},
      {"smiles": "CCOC(=O)/C(=N\\Nc1ccc(Br)cc1)N1CC(C)OC(C)C1", "note": "(stereo not given)", "viability": 90.9},
      {"smiles": "CC(OC(=O)CCN=C1NS(=O)(=O)c2ccccc21)C(=O)Nc1ccc(F)c(F)c1F", "note": "(stereo not given)", "viability": 94.8},
      {"smiles": "CC(C)(C)c1ccc(OCCC(=O)OCC(=O)NC(=O)NC2CCCC2)cc1", "viability": 81.8},
      {"smiles": "Nc1cnccc1C(=O)O", "viability": 94.5},
      {"smiles": "O=C1CC(Nc2ccc3ccccc3c2)C(=O)N1Cc1ccccc1", "note": "(stereo not given)", "viability": 85.1},
      {"smiles": "Cc1c(C(=O)Oc2cccc3ccccc23)cnn1-c1ccccc1", "viability": 86.8},
      {"smiles": "CC(=NCc1ccc2c(c1)OCO2)C1=C(O)c2ccccc2C1=O", "viability": 87.7},
      {"smiles": "CCOC(=O)C1=C(C)Nc2nc(SCC(=O)OC)nn2C1c1cc(F)cc(F)c1", "note": "(stereo not given)", "viability": 101},
      {"smiles": "CC(=O)Oc1ccc(/C=N\\NC(=O)c2cc3c(ccc4ccccc43)o2)cc1", "viability": 85.8},
      {"smiles": "COC(=O)Cc1ccc(NC(=S)Nc2ccccn2)cc1", "viability": 81.1},
      {"smiles": "COc1ccc(NC(=O)ON=C2c3ccccc3-c3ccccc32)cc1", "viability": 84.1},
      {"smiles": "Nc1ccc(N=Nc2ccccc2)c2cccnc12", "viability": 81.9},
      {"smiles": "O=C(Nc1cccc(C(F)(F)F)c1)c1ccc2nc(-c3ccco3)c(-c3ccco3)nc2c1", "viability": 80.1},
      {"smiles": "Nc1cccc(-c2cc3ccccc3oc2=O)c1", "viability": 89.7},
      {"smiles": "CCOC(=O)c1sc(C)c2c(=O)n(CC(=O)c3ccc(Br)cc3)nnc12", "viability": 85},
      {"smiles": "CCOC(=O)Cn1nc(-c2ccccc2)nc1-c1ccccc1", "viability": 97.6},
      {"smiles": "NC(N)=Nc1nc(-c2ccccc2)c2ccccc2n1", "viability": 87.4},
      {"smiles": "CCOC(=O)c1ccc(N=Cc2nc3ccccc3n2C)cc1", "viability": 90.3},
      {"smiles": "CCOc1cc(/C=N/Nc2nc(Nc3ccccc3)nc(N3CCCCC3)n2)ccc1OCC(=O)O", "viability": 81.1}
    ]}
  ]
}
